# Measured values published in PubChem BioAssay (Tox21).
# Inconclusive results are not listed. Values without a mark were called inactive. Calls of active or inactive are those of the source. The call rests on the fitted dose curve; in most records, active means well fitted cell-killing curve with a large enough effect in the repeat runs; inconclusive means weak or mixed curves; inactive means flat fitted curve, though single readings scatter.
# Experiment: qHTS RealTime-Glo MT Cell Viability Assay in HepG2 cells - 8 hour (AID 1224873); further: nearly all actives have a fitted effect of over 55% in size
# Details: RealTime-Glo luminescence; series mostly up to 76.8 µM; viability change, negative = cytotoxic: at the top concentration
# Description: National Center for Advancing Translational Sciences [NCATS]
# NIH Chemical Genomics Center [NCGC]
# U.S. Environmental Protection Agency [EPA]
# National Institutes of Environmental Health Sciences [NIEHS]
# National Toxicology Program [NTP]
# U.S. Food and Drug Administration [FDA]
# Measure of cell viability is critical in the cell-base assay. Analysis of cell viability is necessary for the characterization of cell responses to cytotoxic drugs and environmental stress. A RealTime-Glo MT Cell Viability Assay to monitor cell viability in real time of continues cell culture during 40 hours of compound treatment was used to screen Tox21 10K library compounds in HepG2 cells. The RealTime-Glo MT Cell Viability Assay is a nonlytic, homogeneous, bioluminescent method to measure cell viability in real time using a simple, plate-based method. The assay involves adding NanoLuc luciferase and a cell-permeant prosubstrate to cells in culture. Viable cells reduce the proprietary prosubstrate to generate a substrate for NanoLuc luciferase. This substrate diffuses from cells into the surrounding culture medium, where it is rapidly used by the NanoLuc Enzyme to produce a luminescent signal. The signal correlates with the number of viable cells, making the assay well suited for cytotoxicity studies.
# Tox21 Assay Protocol Summary:
# The mixture of HepG2 cell suspension and reagents were dispensed at 600cells/6 ul/well in 1536-well tissue culture treated black solid bottom plates using a Multidrop dispenser. After the assay plates were incubated at a 37 C/5% CO2 incubator for 5 hours, 23 nL of compounds dissolved in DMSO, positive and negative controls was transferred to the assay plate by a pintool work station. The plates were incubated at 37 C for 40 hours. The luminescence intensity were measured at 0h, 8h, 16h, 24h, 32h and 40h time points using ViewLux plate reader during compound treatment.
# On the % scale 0 is the no-effect control and ±100 the full control effect; potency means the concentration at half of the fitted maximal effect.
Compound,"viability change, negative = cytotoxic",Potency
CCOC=C(C(=O)OCC)C(=O)OCC,2.19%,
Nc1ccc(Cl)c([N+](=O)[O-])c1,0.824%,
CN1CCN(c2ccccc2/C=C2\SCCN(c3ccc(Cl)c(Cl)c3)C2=O)CC1,,49 µM (active)
CCCOC(=O)c1ccc(O)cc1,-4.65%,
CCC1(C)C(=O)N(Cl)C(=O)N1Cl (stereo not given),2.42%,
CC(Cc1ccc(O)c(O)c1)C(C)Cc1ccc(O)c(O)c1 (stereo not given),,43.6 µM (active)
C/C(=C\c1ccc(C(=O)O)cc1)c1ccc2c(c1)C(C)(C)CCC2(C)C,-6.16% [at 35.3 µM],
CN1CCN(C)CC1,-11.5%,
CCOC(=O)C1=NN(c2ccc(Cl)cc2Cl)C(C)(C(=O)OCC)C1 (stereo not given),-6.47%,
CCOc1nc(F)cc2nc(S(=O)(=O)Nc3c(Cl)cccc3C(=O)OC)nn12,-1.06%,
O=C(O)CN(CCCN(CC(=O)O)CC(=O)O)CC(=O)O,-18.6% [at 15.8 µM],
O=C1OC(O)C(C(Cl)Cl)=C1Cl (stereo not given),-16.3%,
C/C=C/C(=O)C1=C(C)C=CCC1(C)C,3.58%,
C1CCSC1,0.29%,
Cc1ccc2nc(-c3ccc(N)cc3)sc2c1S(=O)(=O)O,2.47% [at 35.3 µM],
CCN(CC)c1ccc2c(c1)Oc1cc(N(CC)CC)ccc1C21OC(=O)c2ccccc21,-18% [at 35.3 µM],
O=C(O)C[C@H](O)C[C@H](O)/C=C/c1c(C2CC2)nc2ccccc2c1-c1ccc(F)cc1,4.17% [at 15.8 µM],
COc1cc(C(C)C)ccc1C,-7.86% [at 15.8 µM],
CCCCCc1ccc(O)cc1,-18.5%,
Nc1ccc(Oc2cccc(Oc3ccc(N)cc3)c2)cc1,0.763%,

Compound,"viability change, negative = cytotoxic",Potency
[Cl][Dy]([Cl])[Cl],-12.2%,
CC/C=C\C/C=C\C/C=C\CCCCCCCC(=O)OC,-6.41%,
Clc1cccc(Cl)n1,1.49%,
O=C1OCc2ccccc21,-3.25%,
C/C=C/C(=O)OCC(C)C,0.442%,
C=C1CC[C@H]2O[C@]2(C)CC[C@@H]2[C@@H]1CC2(C)C,5.34%,
ClC(c1ccccc1)(c1ccccc1)c1ccccc1,-3.92%,
O=C(NCc1ncc(C(F)(F)F)cc1Cl)c1c(Cl)cccc1Cl,0.648%,
O=C1CCCCCCCCCCCCCC1,-5.7%,
Nc1cccnc1N,-0.375%,
CN1CC[C@H](c2c(O)cc(O)c3c(=O)cc(-c4ccccc4Cl)oc23)[C@H](O)C1,-4.93% [at 35.3 µM],
Nc1ccc(F)c([N+](=O)[O-])c1,-11.6%,
Cc1ccc(Cl)c(N)c1Cl,-10.3%,
C/C(=N\[Si](C)(C)C)O[Si](C)(C)C,2.19%,
CCCCCCCCCCCCCCCCC(C(=O)O)C(O)(CC(=O)O)C(=O)O (stereo not given),-12.9% [at 35.3 µM],
CC1=C(/C=C/C(C)=C/C=C/C(C)=C\C(=O)O)C(C)(C)CCC1,-11.5%,
C=C(C)CCO,-14.8%,
c1ccc(-c2nc3ccccc3[nH]2)cc1,-24.5%,
Oc1ccc(C2(c3ccc(O)c(C4CCCCC4)c3)CCCCC2)cc1C1CCCCC1,,43.6 µM (active)
Oc1ccc2c(c1)CCC2,3.03%,
